In the library only some 8.7% were active in any assay of this set; here they are far more common.
Pf growth 96h: Primary qHTS for delayed death inhibitors of the malarial parasite plastid, 96 hour incubation. P. falciparum luciferase reporter growth, 96 h. Potency, µM (titrated, usually from 28.7 µM), without a hit: top-dose activity change, negative = inhibition, usual class: inhibitors. 320,000 tested, 6.9% active
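P. falciparum expressing integrated firefly luciferase grown in erythrocytes (2% hematocrit, 0.05% parasitemia final) with compounds for 96 hours at 37 C, 5% CO2. Growth inhibition read as loss of luminescence after adding luciferase detection reagent.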
VACV Venus inh: qHTS for Stage-Specific Inhibitors of Vaccinia Orthopoxvirus: Venus Reporter Primary qHTS; Vaccinia virus Venus reporter expression, fluorescence; Potency, µM (series often up to 36.5 µM), inactives show at the top dose activity change, negative = inhibition, usual class: inhibitors; 330,000 tested, 0.46% active; AID 720580, 2013; calls by dose curve; tested in A549 cells; further: nearly all actives have a fitted effect of over 30% in size
AMA1-RON2 inh: qHTS for Inhibitors of AMA1-RON; Towards Development of Antimalarial Drug Lead: Primary Screen; AlphaScreen AMA1-biotinylated RON2 peptide binding; Potency, µM (top dose mostly 58.2 µM), without a hit: at the top dose activity change, negative = inhibition, hits mostly inhibitors; 360,000 tested, 0.2% active;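 further: 0% = vehicle wells and -100% = peptide control; nearly all actives have a fitted effect of over 45% in size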
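AMA1 (3D7) with his tag at 25 nM final met compounds first, then biotinylated RON2 peptide at 25 nM; detection used donor plus acceptor beads, 10 µg/mL apiece, read by AlphaScreen after 30 min at room temperature.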
Pf growth 48h: Primary qHTS for delayed death inhibitors of the malarial parasite plastid, 48 hour incubation; P. falciparum luciferase growth in erythrocytes, 48 h; Potency, µM (top dose mostly 28.7 µM), inactives show top-dose activity change, negative = inhibition, actives largely listed as inhibitors; 310,000 tested, 5.9% active
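Luminescence readout; reporter = integrated firefly luciferase in P. falciparum. RBC culture at 2% hematocrit, 0.1% parasitemia final, 37 C/5% CO2; decreased signal taken as growth inhibition.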
VACV mCherry inh: qHTS for Stage-Specific Inhibitors of Vaccinia Orthopoxvirus: mCherry Reporter Primary qHTS | Vaccinia virus mCherry reporter infection, fluorescence | Potency, µM (doses to about 36.5 µM), for inactives: at the highest dose activity change, negative = inhibition, usual class: inhibitors | 310,000 tested, 0.63% active; calls by dose curve; tested in A549 cells; further: nearly all actives have a fitted effect of over 35% in size
Numbers without * were called inactive; i = inactive; u = inconclusive; x = no result shown; [ ] = another dose, or the depositor's remark. Unless noted, the call rests on the fitted dose curve; in most records, active means well fitted curve in the direction sought with a large enough effect; inconclusive means small, poorly fitted or top-dose-only effect, or another doubt; inactive means no such curve, though single readings can be large; an effect the other way counts as inactive or inconclusive. Unless noted, on the % scale 0 is the no-effect control and ±100 the full control effect; potency means the concentration at half of the fitted maximal effect.

SMILES	Pf growth 96h	VACV Venus inh	AMA1-RON2 inh	Pf growth 48h	VACV mCherry inh
CCCS(=O)(=O)c1c(S(=O)(=O)CCC)c2c(C)cccn2c1C(=O)OC	6%	-16%	-6%	-2%	-1%
c1ccc2c(c1)Sc1ccccc1N2CCN1CCCC1	15µM*	x	x	17µM*	x
CC(C)Oc1ccc(CNC(=O)C2CCN(C(=O)N3CC(C)Oc4ccccc43)CC2)cc1 (stereo not given)	x	-17%	x	x	-11%
COc1cc2c(cc1NC(=O)C(C)OC(=O)c1ccc(S(=O)(=O)Nc3ccccc3Cl)cc1)oc1ccccc12 (stereo not given)	5.2µM*	x	5%	u	x
CCC1(C2CCN(C(=O)c3ccc(C)cc3C)CC2)NC(=O)N(CCc2scnc2C)C1=O (stereo not given)	x	-22%	x	x	i
COc1cccc(OC)c1OCc1cc(C2C3CCCC=C3C(C#N)=C(N)C2(C#N)C#N)c(C)cc1C (stereo not given)	9.3µM*	-21%	32%	u	-28%
O=C(Nc1ccccc1C(F)(F)F)c1ccc(CN2CCC(Cc3ccccc3)CC2)cc1	10µM*	u	-6%	13µM*	x
COc1ccccc1-n1nnnc1SCC(=O)Nc1ccccc1	-23%	-12%	0%	11%	i
CCOc1cc(/C=C/C(=O)Nc2ccc(C(=O)NCCN(CC)CC)cc2)ccc1OCC(C)C	0.52µM*	x	-6%	2.6µM*	x
Cc1c(C2(c3cc(C(C)C)c(O)c(Br)c3C)OS(=O)(=O)c3ccccc32)cc(C(C)C)c(O)c1Br	x	-7%	x	x	-9%
O=C(C[N+]12CCCc3cccc(c31)CCC2)c1ccc(Cl)c2ccccc12	x	-4%	x	x	-12%
Cc1ccc(C)c(C(=O)N2CCC(C3(c4ccccn4)NC(=O)N(CC4CCCO4)C3=O)CC2)c1 (stereo not given)	x	-13%	x	x	i
Cc1ccc(C)c(Cn2c(=O)n(CCCCCC(=O)NCc3ccc4c(c3)OCO4)c(=O)c3sccc32)c1	x	-17%	x	x	-14%
COc1ccc(/C(C)=N\Nc2nc(-c3ccccc3)cc(=O)[nH]2)cc1	0.59µM*	-6%	0%	0.93µM*	-9%
CCCCOC(=O)c1cc(=O)[nH]c2ccccc12	12µM*	-18%	1%	6%	i
COC(=O)C1=C(C)NC(C)=C(C(=O)OC)C1c1ccccc1OCc1c(C)no[n+]1[O-]	6%	u	3%	12µM*	u
O=C(NC1c2ccccc2-c2ccccc21)N1CCOCC1	-6%	10µM*	3%	5%	11µM*
S=c1nc2ccccc2c2nc(-c3ccccc3)[nH]n12	46%	-16%	98%	4.7µM*	-5%
COCCn1c(SCC(=O)c2c(N)n(C3CC3)c(=O)[nH]c2=O)nnc1-c1cccc(C)c1	8.3µM*	x	-6%	8.3µM*	x
CCCCNc1nc(Oc2ccc(=O)n(C)n2)nc(N2CCOCC2)n1	x	5%	x	x	8%
CCOC(=O)c1c(C)n(C)c2ccc(OCC(O)CNC(CC)CO)cc12 (stereo not given)	2.1µM*	-23%	8%	u	x
CCOP(=O)(OCC)C(Nc1cccc(C(F)(F)F)c1)c1ccc(C)cc1 (stereo not given)	u	-1%	-2%	10µM*	-10%
N#Cc1ccc(CSc2nnc3[nH]c(=O)cc(N)n23)cc1	-38%	-16%	11%	4.1µM*	-4%
CCOC(=O)c1c[nH]c2c(C)cc(C)cc2c1=O	10%	x	-19%	5.2µM*	x
CCOC(=O)c1c(NC(=O)C2CCCCC2)sc2c1CCN(C(C)C)C2	13µM*	-8%	0%	-11%	i
SMILES	Pf growth 96h	VACV Venus inh	AMA1-RON2 inh	Pf growth 48h	VACV mCherry inh
CCn1c(CCNC(=O)c2ccco2)nc2ccccc21	9.3µM*	-3%	-14%	-8%	-1%
CC1CCCCN1C(=S)NC(=O)c1cc(Br)ccc1Cl (stereo not given)	13µM*	x	63%	u	x
O=C(COc1ccc(S(=O)(=O)NC2CCCCC2)cc1)NCc1ccccn1	4.1µM*	-3%	35%	1%	i
O=C(Nc1ccccc1)c1ccc(CN2CCC(Cc3ccccc3)CC2)cc1	x	-18%	0%	x	x
COc1cc(C(=O)NCc2nc(-c3ccc(Cl)cc3)no2)cc(OC)c1OC	x	-10%	x	x	-13%
CC(CNC(=O)CCS(=O)(=O)c1ccc2c(c1)oc(=O)n2C)c1ccccc1 (stereo not given)	9.3µM*	-12%	0%	u	4%
Cc1ccc(Cl)cc1N1CCN(C(=O)CN2C(=O)COc3ccc(S(=O)(=O)N4CCC(C)CC4)cc32)CC1	x	-8%	x	x	-7%
Cc1ccc(NC(=O)CCC(=O)N2CCSc3ccccc32)cc1Cl	x	-4%	x	x	-12%
Cc1cccc(NC(=O)C(NS(=O)(=O)c2cccc3nsnc23)c2ccccc2)c1C (stereo not given)	x	0%	x	x	-6%
CCc1nc2cc(C(=O)N3CCC[C@H]3CO)cc(NC(=O)c3ccccc3OC)c2n1C	x	-9%	x	x	-10%
Oc1ccc(C[C@@H]2CNCCN2CCc2cccc3ccccc23)cc1	u	u	12%	13µM*	u
CC1(C)CCc2cc(-c3ccn(S(=O)(=O)c4ccccc4Cl)n3)ccc2O1	u	-16%	11%	u	-12%
O=c1[nH]c(=O)n(-c2ccccc2)c(O)c1/C=C1/C(c2ccccc2)=Nc2ccccc21	9.3µM*	u	-11%[2.32 µM]	u	u
CCn1c(CCCNC(=O)c2ccco2)nc2ccccc21	13%	-4%	0%	-25%	1%
CN(C)c1ccc(C=NNc2nc3c([nH]2)c(=O)n(C)c(=O)n3C)cc1	x	3%	47%	x	-15%
CC(=O)N(C1=C(N)C(=O)c2ccccc2C1=O)C(C)C	9.3µM*	-21%	-15%	13µM*	-19%
COc1ccc(CCNC(=O)C2CCCN(S(=O)(=O)c3ccc4c(c3)oc(=O)n4C)C2)cc1OC (stereo not given)	x	-14%	x	x	-5%
Cc1ccc(NC(=O)Nc2nnc(SCC(=O)N3CCCCC3)s2)cc1	x	-9%[7.34 µM]	x	x	-2%[7.34 µM]
CCOc1cc(/C=C/C(=O)NCCc2ccc(S(N)(=O)=O)cc2)ccc1OCC(C)C	0.66µM*	x	0%	u	x
COC(=O)c1c(NC(=O)C2CCCCC2)sc2c1CCN(C(C)C)C2	u	-19%	-2%	u	-24%
CCCOP(=O)(c1ccc(N(C)C)cc1)C(O)c1ccccc1OC (stereo not given)	8%	x	-5%	1%	x
Cc1c(-c2ccccc2)n(O)[n+]([O-])c1-c1ccccc1	x	-11%	-1%	x	i
Cc1ccc2nc(-c3cccc(NC(=O)c4cccc5ccccc45)c3)oc2c1	x	-7%	x	x	-7%
O=C1c2ccccc2C2(c3ccccc3)NCCCN12 (stereo not given)	38%	x	-9%	10%	x
CCCCOP(=O)(c1ccc(N(C)C)cc1)C(Nc1ccccc1)c1ccccc1 (stereo not given)	15µM*	u	u	u	u
CC(=O)N1CCN(C(c2ccccc2)c2ccccc2)CC1	x	-10%	x	x	-3%
CN1C(=O)C(CC(=O)N2CCN(C(c3ccccc3)c3ccccc3)CC2)N(C)C1=O (stereo not given)	u	-8%	-2%	12µM*	-10%

Compound activity (PubChem BioAssay)
